Test results published in PubChem BioAssay (EPA / NIEHS).
Inconclusive results are not listed. Activity calls are given as the source filed them. The calls were made as follows, unless noted: active = hit-call score of the fitted dose curve at least 0.9, where 1 is the maximum; inconclusive = response in the unintended direction; inactive = score below 0.9.

Key:
[1] = molecular target: rat Opioid Receptor, Non-selective Binding, Oprm1 (gene 25601) (UniProt P33535); experiment: NVS_GPCR_rOpiate_NonSelective: NovaScreen (NVS) G Protein-Coupled Receptor Assay for rat Opioid Receptor, Non-selective Binding (AID 2283318)
Outline: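 Filter-based radioligand displacement using rat forebrain membrane preparations, measured 1.5 h post-dosing. Single-concentration duplicate screen at 25 uM, follow-up in concentration series; activity taken as signal loss relative to DMSO.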

[2] = NVS_IC_rCaDHPRCh_L: NovaScreen (NVS) Ion Channel Assay for rat Calcium Channel, Type L, Dihydropyridine Site (CaDHPRCh_L) (AID 2283320)
Outline: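 Rat cortex membrane preparation; dihydropyridine-site radioligand displacement read 1 h post-dose by filtration and scintillation. Primary single-point screen 25 uM in duplicate, then concentration series to 50 uM maximum; DMSO as negative control.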

[3] = molecular target: Sodium channel protein type 1 subunit alpha (Rattus norvegicus) (UniProt P04774); experiment: NVS_IC_rNaCh_site2: NovaScreen (NVS) Ion Channel Assay for rat Sodium Channel, Site 2 (NaCh) (AID 2283322);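 also: hit means loss of radioligand binding signal relative to DMSO so AC50 marks displacement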
Outline: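 Initial duplicate single-point testing at 25 uM, followed by concentration-response runs for actives. Binding of radioligand to rat forebrain membranes quantified after 1 h via filter-based radiodetection.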

[4] = molecular target: human Serotonin, 5-Hydroxytryptamine Receptor 3 (5HT3), HTR3A (gene 3359) (UniProt P46098); experiment: NVS_LGIC_h5HT3: NovaScreen (NVS) Ligand-Gated Ion Channel Assay for human Serotonin, 5-Hydroxytryptamine Receptor 3 (5HT3) (AID 2283325)
Outline: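 Initially tested at 25 uM in duplicate, then up to 50 uM in concentration-response for actives, compounds competed with a radioligand for HEK293-derived human 5-HT3 receptor. Bound counts were measured by filtration and scintillation at 1 h; loss of signal versus DMSO.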

[5] = molecular target: rat Gamma-Aminobutyric Acid Type A Receptor, Non-Selective (GABAR-NonSelective), Gabra1 (gene 29705) (UniProt P62813); experiment: NVS_LGIC_rGABAR_NonSelective: NovaScreen (NVS) Ligand-Gated Ion Channel Assay for rat Gamma-Aminobutyric Acid Type A Receptor, Non-Selective (GABAR-NonSelective) (AID 2283326)
Outline: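 Compounds were first screened in duplicate at 25 uM, with actives run as singleton concentration series (max 50 uM). Binding of a radioligand to rat whole-brain GABA-A preparation was measured by filtration and scintillation counting after 1 h, DMSO baseline.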

[6] = molecular target: Voltage-gated inwardly rectifying potassium channel KCNH2 (Homo sapiens) (UniProt Q12809); experiment: NVS_IC_hKhERGCh: NovaScreen (NVS) Ion Channel Assay for human Potassium Channel ERG (KhERGCh) (AID 2283333)
Outline: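 Membranes from CHO cells expressing human ERG; displacement of radioligand measured by filtration and scintillation after 0.75 h. Single-concentration duplicate screen at 25 uM, then concentration-response for actives; DMSO baseline.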

[7] = NVS_IC_rCaBTZCHL: NovaScreen (NVS) Ion Channel Assay for Calcium Channel, Type L, Benzothiazepine Site (CaBTZCHL) (AID 2283337)
Outline: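 Rat cortical membrane preparation incubated 1.5 h with compound and benzothiazepine-site radioligand; loss of filter-bound counts versus DMSO marks displacement. Initial duplicate testing at 25 uM, actives followed up in concentration series.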

[8] = molecular target: bovine Gamma-Aminobutyric Acid Type A Receptor Agonist (GABAR Agonist), GABRA1 (gene 780973) (UniProt P08219); experiment: NVS_LGIC_bGABAR_Agonist: NovaScreen (NVS) Ligand-Gated Ion Channel Assay for bovine Gamma-Aminobutyric Acid Type A Receptor Agonist (GABAR Agonist) (AID 2283338)
Outline: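 Radioligand binding to bovine cerebellar membranes in agonist format, read by filter-based scintillation counting after 1 h. Primary screen in duplicate at 25 uM, with actives followed in concentration series. Gain of signal versus DMSO.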

[9] = molecular target: Small conductance calcium-activated potassium channel protein 1 (Rattus norvegicus) (UniProt P70606); experiment: NVS_IC_rKCaCh: NovaScreen (NVS) Ion Channel Assay for rat Potassium Channel, Ca2+ Act., VI (KCaCh) (AID 2283336)
Outline: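 Filter-based scintillation counting of radioligand bound to rat forebrain membrane preparations, measured 1 h after compound addition. Primary screen used 25 uM in duplicate, with concentration-response follow-up; signal decrease relative to DMSO marks activity.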

[10] = molecular target: rat Glutamate, NMDA Agonist Site (GluNMDA), Grin1 (gene 24408) (UniProt P35439); experiment: NVS_LGIC_rGluNMDA_Agonist: NovaScreen (NVS) Ligand-Gated Ion Channel Assay for rat Glutamate, NMDA Agonist Site (GluNMDA) (AID 2283327)
Outline: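 Radioligand displacement at the agonist site on rat forebrain membrane preparations, read by filter scintillation after 1 h. Chemicals were first run at 25 uM in duplicate; those passing threshold were titrated to a 50 uM maximum.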

[11] = molecular target: rat Glutamate, MK-801 Agonist Site (GluNMDA_MK801), Grin1 (gene 24408) (UniProt P35439); experiment: NVS_LGIC_rGluNMDA_MK801_Agonist: NovaScreen (NVS) Ligand-Gated Ion Channel Assay for rat Glutamate, MK-801 Agonist Site (GluNMDA_MK801) (AID 2283340)
Outline: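 Rat forebrain membrane preparation; MK-801-site radioligand binding read by filtration and scintillation after 1.5 h. Single-point 25 uM duplicate screen, followed by singleton concentration series to 50 uM max; DMSO baseline.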

[12] = molecular target: rat Glutamate, AMPA Site (AMPA), Gria1 (gene 50592) (UniProt P19490); experiment: NVS_LGIC_rAMPA: NovaScreen (NVS) Ligand-Gated Ion Channel Assay for rat Glutamate, AMPA Site (AMPA) (AID 2283324)
Outline: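 Screening at 25 uM in duplicate preceded concentration series reaching 50 uM for qualifying compounds. Radioligand displacement on rat forebrain membranes, 1 h, filter-based scintillation readout; reduced binding relative to DMSO.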

[13] = molecular target: human Androgen Receptor (AR), AR (gene 367) (UniProt P10275); experiment: NVS_NR_hAR: NovaScreen (NVS) Nuclear Receptor Binding Assay for human Androgen Receptor (AR) (AID 2283332)
Outline: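 Actives from a duplicate 25 uM single-point screen went on to concentration series. Read-out after 20 h was scintillation counting of displaced radioligand in LnCAP extract, with DMSO as baseline.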

[14] = molecular target: rat Peripheral-type Benzodiazepine Receptor (PBR), Tspo (gene 24230) (UniProt P16257); experiment: NVS_MP_rPBR: NovaScreen (NVS) Membrane Protein Assay for rat Peripheral-type Benzodiazepine Receptor (PBR) (AID 2283335)
Outline: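 Competitive displacement of specific radioligand from rat kidney membrane PBR, read by filtration and scintillation after 1 h. Compounds first tested at 25 uM in duplicate, then in concentration series; signal loss relative to DMSO.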

[15] = molecular target: bovine Gamma-Aminobutyric Acid Type A Receptor BDZ, alpha 5 site (GABARa5), GABRA5 (gene 523515) (UniProt Q08E50); experiment: NVS_LGIC_bGABARa5: NovaScreen (NVS) Ligand-Gated Ion Channel Assay for bovine Gamma-Aminobutyric Acid Type A Receptor BDZ, alpha 5 site (GABARa5) (AID 2283323)
Outline: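 Tested first in duplicate at a single 25 uM, with hits re-run in concentration series to a 50 uM maximum. Bovine hippocampal membranes; specific radioligand displacement measured by filter scintillation counting 1 hr post-dose.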

[16] = molecular target: Glutamate receptor ionotropic, kainate 1 (Rattus norvegicus) (UniProt P22756); experiment: NVS_IC_rKAR: NovaScreen (NVS) Ion Channel Assay for rat Kainic Acid Receptors (KAR) (AID 2283334; active = hit-call score of the fitted dose curve at least 0.9, where 1 is the maximum; inactive = score below 0.9)
Outline: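 Rat forebrain membrane preparation incubated 1 h with radioligand and test chemical; bound signal read by filtration and scintillation. Single-concentration screen at 25 uM, then concentration series to 50 uM maximum.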

[17] = molecular target: rat Thyrotropin Releasing Hormone Receptor (TRH), Trhr (gene 25570) (UniProt Q01717); experiment: NVS_GPCR_rTRH: NovaScreen (NVS) G Protein-Coupled Receptor Assay for rat Thyrotropin Releasing Hormone Receptor (TRH) (AID 2283329);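 also: hit means lower bound tracer signal versus DMSO baseline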
Outline: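 Cell-free radioligand binding on rat forebrain membranes; bound tracer measured by filter-based scintillation counting 4 hours after dosing. Loss of signal versus DMSO baseline indicates displacement; primary screen at 25 uM in duplicate, actives then run in concentration series.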

[18] = molecular target: human Constitutive Androstane Receptor (CAR), NR1I3 (gene 9970) (UniProt Q14994); experiment: NVS_NR_hCAR_Agonist: NovaScreen (NVS) Nuclear Receptor Binding Assay for human Constitutive Androstane Receptor Agonism (CAR) (AID 2283328)
Outline: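 Actives from a 25 uM duplicate screen were retested in singleton concentration series to 50 uM max. Biochemical TR-FRET assay on extracted CAR protein measured 1 h post-dose, with signal increase over DMSO control.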

Sequence of Voltage-gated inwardly rectifying potassium channel KCNH2 (Homo sapiens) (Q12809 whole entry, looked up): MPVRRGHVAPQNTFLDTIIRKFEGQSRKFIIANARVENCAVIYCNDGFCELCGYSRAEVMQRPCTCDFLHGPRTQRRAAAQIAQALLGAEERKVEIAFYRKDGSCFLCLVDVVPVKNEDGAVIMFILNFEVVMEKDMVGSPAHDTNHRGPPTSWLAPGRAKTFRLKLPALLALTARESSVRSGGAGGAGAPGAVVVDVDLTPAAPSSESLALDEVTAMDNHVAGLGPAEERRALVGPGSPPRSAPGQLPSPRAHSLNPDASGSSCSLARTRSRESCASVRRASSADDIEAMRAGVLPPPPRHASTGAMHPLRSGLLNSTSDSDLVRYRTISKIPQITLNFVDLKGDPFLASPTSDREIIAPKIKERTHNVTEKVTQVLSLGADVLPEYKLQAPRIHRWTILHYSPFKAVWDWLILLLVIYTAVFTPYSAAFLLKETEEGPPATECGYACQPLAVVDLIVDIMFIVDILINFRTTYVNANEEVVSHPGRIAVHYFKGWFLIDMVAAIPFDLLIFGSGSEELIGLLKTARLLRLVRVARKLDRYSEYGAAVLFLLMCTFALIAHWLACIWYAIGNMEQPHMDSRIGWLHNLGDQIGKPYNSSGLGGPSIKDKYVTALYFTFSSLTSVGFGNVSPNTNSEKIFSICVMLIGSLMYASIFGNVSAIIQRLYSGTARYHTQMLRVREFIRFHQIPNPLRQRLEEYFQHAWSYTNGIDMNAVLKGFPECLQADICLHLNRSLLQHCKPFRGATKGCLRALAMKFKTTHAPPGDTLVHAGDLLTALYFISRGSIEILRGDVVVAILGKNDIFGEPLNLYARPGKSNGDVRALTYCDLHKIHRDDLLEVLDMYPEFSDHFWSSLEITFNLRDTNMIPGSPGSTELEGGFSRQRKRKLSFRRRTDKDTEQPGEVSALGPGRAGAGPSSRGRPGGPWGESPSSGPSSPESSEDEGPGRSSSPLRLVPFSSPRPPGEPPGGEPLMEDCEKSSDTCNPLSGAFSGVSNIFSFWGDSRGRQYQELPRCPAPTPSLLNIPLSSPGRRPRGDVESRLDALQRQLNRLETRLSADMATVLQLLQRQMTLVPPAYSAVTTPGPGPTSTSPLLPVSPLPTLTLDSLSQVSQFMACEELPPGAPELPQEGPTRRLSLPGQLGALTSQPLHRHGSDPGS
Sequence of Small conductance calcium-activated potassium channel protein 1 (Rattus norvegicus) (P70606 whole entry, looked up): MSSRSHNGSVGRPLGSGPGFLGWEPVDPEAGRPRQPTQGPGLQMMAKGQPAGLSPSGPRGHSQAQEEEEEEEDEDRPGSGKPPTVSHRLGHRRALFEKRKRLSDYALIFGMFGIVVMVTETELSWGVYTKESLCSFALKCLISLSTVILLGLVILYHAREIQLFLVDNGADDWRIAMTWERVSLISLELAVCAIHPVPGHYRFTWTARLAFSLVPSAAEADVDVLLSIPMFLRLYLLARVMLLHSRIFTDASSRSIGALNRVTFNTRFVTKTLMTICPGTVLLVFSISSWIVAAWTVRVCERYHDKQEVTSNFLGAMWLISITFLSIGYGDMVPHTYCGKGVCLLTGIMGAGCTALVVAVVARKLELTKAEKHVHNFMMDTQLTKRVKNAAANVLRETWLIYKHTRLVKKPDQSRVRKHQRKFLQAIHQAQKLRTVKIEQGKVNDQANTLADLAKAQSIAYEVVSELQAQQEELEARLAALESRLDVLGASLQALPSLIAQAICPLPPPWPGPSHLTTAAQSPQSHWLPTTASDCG
Sequence of bovine Gamma-Aminobutyric Acid Type A Receptor BDZ, alpha 5 site (GABARa5), GABRA5 (gene 523515) (Q08E50 whole entry, looked up): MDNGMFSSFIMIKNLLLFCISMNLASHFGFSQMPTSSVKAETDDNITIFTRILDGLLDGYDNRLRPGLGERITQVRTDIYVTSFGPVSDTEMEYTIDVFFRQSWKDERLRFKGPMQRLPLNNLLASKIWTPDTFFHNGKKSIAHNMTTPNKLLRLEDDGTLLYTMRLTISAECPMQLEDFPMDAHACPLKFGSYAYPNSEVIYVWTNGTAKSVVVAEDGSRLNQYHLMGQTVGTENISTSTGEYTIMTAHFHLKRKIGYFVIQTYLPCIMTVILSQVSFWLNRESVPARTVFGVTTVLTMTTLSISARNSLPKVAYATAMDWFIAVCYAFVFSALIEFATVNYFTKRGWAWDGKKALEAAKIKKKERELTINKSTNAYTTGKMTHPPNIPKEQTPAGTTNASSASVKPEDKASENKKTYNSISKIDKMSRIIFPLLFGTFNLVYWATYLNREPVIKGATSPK
Sequence of rat Opioid Receptor, Non-selective Binding, Oprm1 (gene 25601) (P33535 whole entry, looked up): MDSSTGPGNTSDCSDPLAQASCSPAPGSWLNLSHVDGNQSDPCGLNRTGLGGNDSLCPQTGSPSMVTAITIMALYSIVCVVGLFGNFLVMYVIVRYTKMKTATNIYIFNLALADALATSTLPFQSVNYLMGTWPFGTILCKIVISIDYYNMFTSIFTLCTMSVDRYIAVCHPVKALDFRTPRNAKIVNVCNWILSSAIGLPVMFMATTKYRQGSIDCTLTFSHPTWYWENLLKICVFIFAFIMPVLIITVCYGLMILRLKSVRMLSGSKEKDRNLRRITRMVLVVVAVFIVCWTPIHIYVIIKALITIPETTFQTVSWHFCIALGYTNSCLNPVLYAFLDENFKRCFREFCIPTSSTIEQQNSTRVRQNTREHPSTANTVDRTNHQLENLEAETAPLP
Sequence of human Serotonin, 5-Hydroxytryptamine Receptor 3 (5HT3), HTR3A (gene 3359) (P46098 whole entry, looked up): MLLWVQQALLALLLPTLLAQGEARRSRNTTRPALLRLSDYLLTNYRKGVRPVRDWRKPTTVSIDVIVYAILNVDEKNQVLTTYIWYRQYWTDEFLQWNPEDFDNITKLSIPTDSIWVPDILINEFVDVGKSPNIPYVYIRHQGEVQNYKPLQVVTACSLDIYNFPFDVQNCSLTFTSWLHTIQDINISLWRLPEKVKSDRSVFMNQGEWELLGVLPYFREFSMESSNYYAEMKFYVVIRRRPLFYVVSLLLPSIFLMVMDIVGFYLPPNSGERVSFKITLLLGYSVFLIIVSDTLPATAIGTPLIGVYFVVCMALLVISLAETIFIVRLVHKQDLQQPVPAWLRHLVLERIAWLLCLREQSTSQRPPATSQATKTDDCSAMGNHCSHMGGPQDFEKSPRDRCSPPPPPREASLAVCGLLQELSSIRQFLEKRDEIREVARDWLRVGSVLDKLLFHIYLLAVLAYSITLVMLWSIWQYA
Sequence of bovine Gamma-Aminobutyric Acid Type A Receptor Agonist (GABAR Agonist), GABRA1 (gene 780973) (P08219 whole entry, looked up): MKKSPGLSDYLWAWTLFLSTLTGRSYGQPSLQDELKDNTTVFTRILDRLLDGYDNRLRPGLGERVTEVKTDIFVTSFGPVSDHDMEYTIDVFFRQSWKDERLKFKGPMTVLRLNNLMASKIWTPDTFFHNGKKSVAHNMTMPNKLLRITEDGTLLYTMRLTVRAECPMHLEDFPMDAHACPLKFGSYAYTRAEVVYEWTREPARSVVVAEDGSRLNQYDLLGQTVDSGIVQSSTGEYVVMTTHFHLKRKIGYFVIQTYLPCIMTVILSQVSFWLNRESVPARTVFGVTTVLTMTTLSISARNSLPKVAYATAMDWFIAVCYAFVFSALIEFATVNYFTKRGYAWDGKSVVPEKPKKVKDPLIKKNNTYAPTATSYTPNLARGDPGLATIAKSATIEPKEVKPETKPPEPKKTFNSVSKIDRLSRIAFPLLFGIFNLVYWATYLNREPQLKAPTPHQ
Sequence of rat Glutamate, AMPA Site (AMPA), Gria1 (gene 50592) (P19490 whole entry, looked up): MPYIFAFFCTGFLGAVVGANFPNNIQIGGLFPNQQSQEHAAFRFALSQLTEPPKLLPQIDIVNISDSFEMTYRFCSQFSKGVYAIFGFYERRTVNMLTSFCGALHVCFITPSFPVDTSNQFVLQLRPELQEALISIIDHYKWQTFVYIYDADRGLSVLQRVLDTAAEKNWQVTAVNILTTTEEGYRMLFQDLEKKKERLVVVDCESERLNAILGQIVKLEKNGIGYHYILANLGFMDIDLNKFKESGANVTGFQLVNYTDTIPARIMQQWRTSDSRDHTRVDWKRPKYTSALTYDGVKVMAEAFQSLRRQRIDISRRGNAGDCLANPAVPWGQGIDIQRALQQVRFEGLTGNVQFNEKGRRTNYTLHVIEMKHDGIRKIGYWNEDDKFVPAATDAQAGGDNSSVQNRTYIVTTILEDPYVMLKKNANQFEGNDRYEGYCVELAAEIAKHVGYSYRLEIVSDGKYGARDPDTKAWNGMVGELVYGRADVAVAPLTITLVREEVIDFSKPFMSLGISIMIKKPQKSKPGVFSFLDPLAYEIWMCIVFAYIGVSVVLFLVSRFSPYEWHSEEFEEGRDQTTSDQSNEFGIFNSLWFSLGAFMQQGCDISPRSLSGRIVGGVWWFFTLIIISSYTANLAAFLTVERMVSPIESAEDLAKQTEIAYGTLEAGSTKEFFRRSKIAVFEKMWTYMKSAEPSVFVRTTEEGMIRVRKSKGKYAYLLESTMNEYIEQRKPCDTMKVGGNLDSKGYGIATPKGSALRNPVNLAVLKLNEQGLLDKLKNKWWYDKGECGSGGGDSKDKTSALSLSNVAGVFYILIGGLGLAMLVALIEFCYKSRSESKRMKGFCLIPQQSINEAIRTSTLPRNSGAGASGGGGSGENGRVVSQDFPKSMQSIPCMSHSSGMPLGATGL
Sequence of rat Peripheral-type Benzodiazepine Receptor (PBR), Tspo (gene 24230) (P16257 whole entry, looked up): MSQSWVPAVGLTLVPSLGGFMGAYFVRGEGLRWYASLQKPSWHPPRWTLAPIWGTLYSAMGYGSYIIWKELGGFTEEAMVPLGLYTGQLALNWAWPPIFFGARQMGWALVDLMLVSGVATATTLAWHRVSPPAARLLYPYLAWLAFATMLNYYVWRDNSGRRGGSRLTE
Sequence of human Constitutive Androstane Receptor (CAR), NR1I3 (gene 9970) (Q14994 whole entry, looked up): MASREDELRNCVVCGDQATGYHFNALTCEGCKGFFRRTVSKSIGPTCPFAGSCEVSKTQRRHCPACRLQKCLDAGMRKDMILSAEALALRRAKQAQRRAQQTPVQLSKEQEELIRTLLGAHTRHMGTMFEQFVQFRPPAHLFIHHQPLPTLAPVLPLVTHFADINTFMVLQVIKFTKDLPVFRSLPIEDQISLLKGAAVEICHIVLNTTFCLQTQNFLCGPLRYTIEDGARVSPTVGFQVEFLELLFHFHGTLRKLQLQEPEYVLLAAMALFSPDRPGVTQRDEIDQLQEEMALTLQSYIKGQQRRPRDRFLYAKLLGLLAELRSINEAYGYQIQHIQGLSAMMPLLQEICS

CSc1ccc(Oc2ccc(S(N)(=O)=O)cc2CN(C)C)cc1C
AC50 [1]: 1.36 µM (active)
AC50 [2]: 8.08 µM (active)
AC50 [3]: 13.5 µM (active)
outcome [4]: inactive
AC50 [5]: 10.3 µM (active)
outcome [6]: inactive
AC50 [7]: 10.1 µM (active)
AC50 [8]: 38.8 µM (active)

O=C1OC(c2ccc(O)cc2)(c2ccc(O)cc2)c2ccccc21
AC50 [1]: 0.872 µM (active)
outcome [9]: inactive

O=C1NC(=O)C(c2ccccc2)(c2ccccc2)N1
outcome [3]: inactive

CN(C)CCCN1c2ccccc2Sc2ccc(Cl)cc21
AC50 [3]: 1.96 µM (active)
AC50 [4]: 25 µM (active)
AC50 [10]: 25 µM (active)
AC50 [6]: 10.4 µM (active)
AC50 [7]: 2.52 µM (active)
outcome [8]: inactive
AC50 [11]: 25 µM (active)

Cc1cc(SC2=C(O)C[C@@](CCc3ccc(N)cc3)(C(C)C)OC2=O)c(C(C)(C)C)cc1CO
outcome [1]: inactive
outcome [3]: inactive
outcome [12]: inactive
outcome [4]: inactive
AC50 [13]: 9.33 µM (active)
outcome [6]: inactive
outcome [14]: inactive

CC(=O)O[C@]1(C(C)=O)CC[C@H]2[C@@H]3C=C(Cl)C4=CC(=O)[C@@H]5C[C@@H]5[C@]4(C)[C@H]3CC[C@@]21C
AC50 [1]: 0.353 µM (active)

CCC(C)N(C)C(=O)c1cc2ccccc2c(-c2ccccc2Cl)n1 (configuration not stated)
outcome [15]: inactive
outcome [16]: inactive
AC50 [7]: 9.12 µM (active)

CN(C)C(=O)NC1(c2ccccc2)CCN(CCC[C@]2(c3ccc(Cl)c(Cl)c3)CCCN(C(=O)c3ccccc3)C2)CC1
AC50 [1]: 2.23 µM (active)
AC50 [2]: 0.988 µM (active)
AC50 [3]: 0.327 µM (active)
AC50 [6]: 1.24 µM (active)
outcome [9]: inactive
AC50 [7]: 1.24 µM (active)

CCCCC(CC)COC(=O)CCCCCCCC(=O)OCC(CC)CCCC (configuration not stated)
outcome [3]: inactive

Cn1cnc2c1c(=O)[nH]c(=O)n2C
outcome [3]: inactive
outcome [6]: inactive

CO[C@@H]1COCC[C@@H]1N[C@@H]1CC[C@@](C(=O)N2CCc3ncc(C(F)(F)F)cc3C2)(C(C)C)C1
AC50 [1]: 25 µM (active)
AC50 [3]: 9.94 µM (active)

CC(C)c1cccc(C(C)C)c1NC(=O)NS(=O)(=O)c1cc(C(C)(C)O)co1
outcome [15]: inactive

CCCCc1nc2cccnc2n1Cc1ccc(-c2ccccc2-c2nnn[nH]2)cc1
outcome [15]: inactive
outcome [17]: inactive
AC50 [14]: 14.6 µM (active)

CCCCCCCCCC[N+](C)(C)[O-]
AC50 [3]: 19.1 µM (active)

CC(C)NCC(O)c1ccc(O)c(O)c1 (configuration not stated)
outcome [12]: inactive

CC(C)OC(=O)C(C)(C)Oc1ccc(C(=O)c2ccc(Cl)cc2)cc1
outcome [18]: inactive

O=C(O)c1[nH]n(-c2ccc(S(=O)(=O)O)cc2)c(=O)c1N=Nc1ccc(S(=O)(=O)O)cc1
outcome [6]: inactive
AC50 [7]: 10.4 µM (active)

CCCCCCC(CCCCCCCCCCC(=O)OCC(COC(C)=O)OC(C)=O)OC(C)=O (configuration not stated)
outcome [6]: inactive

c1ccc2occc2c1
outcome [9]: inactive

NC1CCCCC1
outcome [11]: inactive
